The numbers were not newly measured in PubChem BioAssay AID977611, which cites them from elsewhere.

The Kd is the free concentration of one partner at which half of the binding sites on the other are occupied at equilibrium, for simple one-to-one binding.

The series can be described thus: PubChem AID 977611. To be noted: PDB protein-ligand complexes, literature Kd.

The campaign covered roughly 3,900 compounds. About 3,900 (100%) were called active. Cut-off not given; nearly all actives show Kd up to about 4200 µM. The set was probably picked from earlier hits. This is one part of the list. Where a SMILES comes first, the peptide text is derived from it. Non-standard residues stand in square brackets, D forms with d. Square brackets hold non-standard residues; d marks the D form. Residues, ends and D or L forms follow the SMILES beside them. Peptide text beside a SMILES is read from it. [ ]: non-standard residue; d: D form. Orn(CH(NH2)2) = NC(N)NCCC[C@H](N)C(=O)O

Turning to `CC(=O)NCC(=O)N[C@@H](CO)C(=O)N[C@@H](C)C(=O)N[C@@H](CCCNC(N)N)C(=O)N[C@@H](C)C(=O)N[C@@H](CCC(=O)O)C(=O)N[C@H](C(=O)N[C@@H](Cc1cnc[nH]1)C(=O)N[C@@H](CC(C)C)C(=O)O)C(C)C` (Ac-GSA[Orn(CH(NH2)2)]AEVHL-OH), the dissociation constant (Kd) (protein: WD repeat-containing protein 5, PDB entry 3eg6) is 1.7 µM (active). Consider `CC(C)[C@H](NC(=O)[C@H](CCC(=O)O)NC(=O)[C@H](C)NC(=O)[C@H](CCCNC(N)N)NC(=O)[C@H](C)N)C(=O)N[C@@H](Cc1cnc[nH]1)C(=O)O` (H-A[Orn(CH(NH2)2)]AEVH-OH), for which the Kd (protein: WD repeat-containing protein 5, PDB entry 3emh) was 0.14 µM (active). `CC[C@H](C)[C@H](NC(=O)[C@H](CC(C)C)NC(=O)[C@H](CCCCN)NC(=O)[C@H](CCC(N)=O)NC(=O)[C@@H](N)CCC(=O)O)C(=O)N[C@@H](CO)C(=O)N[C@@H](CCC(=O)O)C(=O)N[C@@H](CCC(=O)O)C(=O)N[C@@H](CC(=O)O)C(=O)N[C@@H](CC(C)C)C(=O)N[C@@H](CC(N)=O)C(=O)O` (H-EQKLISEEDLN-OH): the Kd (protein: Monoclonal anti-c-myc antibody 9E10, PDB entry 2or9) was 0.5 µM (active). `CC[C@H](C)[C@H](NC(=O)[C@H](CCC(=O)O)NC(=O)[C@H](C)NC(=O)[C@H](CCC(N)=O)NC(=O)[C@H](CO)NC(=O)[C@H](CC(C)C)NC(=O)[C@@H](NC(=O)[C@@H](N)CO)[C@@H](C)CC)C(=O)N[C@@H](CC(=O)O)C(=O)N[C@@H](C)C(=O)N[C@@H](CC(C)C)C(=O)N[C@@H](CC(C)C)C(=O)N[C@@H](CC(N)=O)C(=O)O` (H-SILSQAEIDALLN-OH): the Kd (protein: double mutant Chemotaxis protein cheYD13K Y106W, PDB entry 1u8t) is 55 µM (active). Turning to H-SEAAASTAVVIA-OH, the dissociation constant (Kd) (protein: human antithrombin, PDB entry 1br8) was 18 µM (active). Regarding `Cn1c(CNc2ccc(C(=N)N)cc2)nc2cc(C(=O)N(CCC(=O)O)c3ccccn3)ccc21`, where the note is “protein: humanized anti dabigatran Fab, PDB entry 4jn2”, the Kd was 2.1e-06 µM (active). With `CCC1=CNN2C(NCc3ccc[n+]([O-])c3)CC(N3CCCC[C@H]3CCO)NC12` (some centres not stated), where the note is “protein: Bromodomain testis-specific protein, PDB entry 4kcx”, the Kd is 37 µM (active).

With `CCCCCCCC(=O)O[C@@H]1[C@@H](OC(=O)[C@@H](C)CC)[C@@H](C)[C@H]2[C@H]1[C@@](C)(OC(C)=O)C[C@H](O[C@@H](O)CCC)[C@@]1(O[C@H](O)CCC)[C@H]2O[C@@H](O)[C@@]1(C)O`, the equilibrium dissociation constant (Kd) (protein: SERCA1a, PDB entry 4j2t) was 0.011 µM (active). Turning to `CC[C@H](C)[C@H](NC(=O)[C@H](CC(=O)O)NC(=O)[C@H](CCC(=O)O)NC(=O)[C@H](CC(C)C)NC(=O)CNC(=O)[C@H](C)NC(=O)[C@H](C)N)C(=O)N[C@H](C(=O)N[C@@H](CCCNC(N)N)C(=O)N[C@@H](CCCCN)C(=O)N[C@@H](C)C(=O)N[C@@H](CC(C)C)C(=O)N[C@@H](CCSC)C(=O)NCC(=O)N[C@H](C=O)CO)[C@@H](C)CC` (H-AAGLEDII[Orn(CH(NH2)2)]KALMGS-aldehyde), the dissociation constant (Kd) (protein: Glucocorticoid receptor, PDB entry 3h52) is 14 µM (active). For the compound `CC[C@H](C)[C@H](NC(=O)[C@H](CCSC)NC(=O)CNC(=O)[C@H](CCCNC(N)N)NC(=O)[C@@H](N)CCC(N)=O)C(=O)O` (H-Q[Orn(CH(NH2)2)]GMI-OH), the Kd (protein: Response regulator aspartate phosphatase F, PDB entry 4i9c) is 3.1 µM (active). Consider `CC(C)C[C@H](NC(=O)CNC(=O)[C@H](CC(C)C)NC(=O)[C@@H](NC(=O)[C@H](CC(C)C)NC(=O)[C@H](CCC(N)=O)NC(=O)[C@@H](N)CCCNC(N)N)C(C)C)C(=O)O` (HELM PEPTIDE1{[NC(N)NCCC[C@H](N)C(=O)[*:2]].Q.L.V.L.G.L}$$$$V2.0), for which the Kd (protein: DNA polymerase III, PDB entry 1ok7) is 1.2 µM (active).

For the compound `CSCC[C@H](NC(=O)[C@H](CC(C)C)NC(=O)[C@H](C)NC(=O)[C@@H](NC(=O)[C@H](CC(N)=O)NC(=O)[C@H](CO)NC(=O)CNC(=O)[C@H](CCCNC(N)N)NC(=O)[C@H](CCCNC(N)N)NC(=O)[C@H](CCC(=O)O)NC(=O)[C@H](CCC(N)=O)NC(=O)[C@H](CC(C)C)NC(=O)[C@@H](N)CCCNC(N)N)C(C)C)C(=O)N[C@@H](CC(C)C)C(=O)N[C@@H](CC(=O)O)C(=O)N[C@@H](CS)C(=O)O` (H-[Orn(CH(NH2)2)]LQE[Orn(CH(NH2)2)][Orn(CH(NH2)2)]GSNVALMLDC-OH), the Kd (protein: Mitogen-activated protein kinase 1, PDB entry 2gph) was 5 µM (active). Consider `CC[C@H](C)[C@H](NC(=O)[C@@H](N)CCCNC(N)N)C(=O)N[C@@H](CO)C(=O)N[C@@H](C)C(=O)N[C@@H](CC(=O)O)C(=O)N[C@@H](C)C(=O)N[C@@H](CCSC)C(=O)N[C@@H](CCSC)C(=O)N[C@@H](CCC(N)=O)C(=O)N[C@@H](C)C(=O)N[C@@H](CC(C)C)C(=O)N[C@@H](CC(C)C)C(=O)NCC(=O)N[C@@H](C)C(=O)N[C@@H](CCCNC(N)N)C(=O)N[C@@H](C)C(=O)N[C@@H](CCCCN)C(=O)O` (H-[Orn(CH(NH2)2)]ISADAMMQALLGA[Orn(CH(NH2)2)]AK-OH), for which the Kd was 2000 µM (active) (protein: Regulatory Domain of Human Cardiac Troponin C and Ca2+, PDB entry 2krd); 154 µM (active) (protein: human Cardiac Troponin-C(cNTnCCa2+), PDB entry 1mxl). `CC[C@H](C)[C@H](NC(=O)[C@H](C)NC(=O)[C@H](CC(C)C)NC(=O)[C@H](CCC(N)=O)NC(=O)[C@H](CCCNC(N)N)NC(=O)CNC(=O)[C@@H](NC(=O)[C@H](CCC(N)=O)NC(=O)CN)C(C)C)C(=O)N[C@H](C(=O)NCC(=O)N[C@@H](CC(=O)O)C(=O)N[C@@H](CC(=O)O)C(=O)N[C@H](C(=O)N[C@@H](CC(N)=O)C(=O)N[C@@H](CCCNC(N)N)C(=O)O)[C@@H](C)CC)[C@@H](C)CC`: the Kd (protein: BCL-XL, PDB entry 1bxl) is 0.34 µM (active). For `CC[C@H](C)[C@H](NC(=O)[C@H](CCC(=O)O)NC(=O)[C@H](CCC(=O)O)NC(=O)[C@@H](N)CC(=O)O)C(=O)N[C@@H](CCC(=O)O)C(=O)N[C@@H](CCCNC(N)N)C(=O)N[C@@H](CCC(N)=O)C(=O)N[C@@H](CC(C)C)C(=O)N[C@@H](CCCCN)C(=O)N[C@@H](C)C(=O)N[C@@H](CC(C)C)C(=O)NCC(=O)N[C@H](C(=O)N[C@@H](CC(=O)O)C(=O)O)C(C)C` (H-DEEIE[Orn(CH(NH2)2)]QLKALGVD-OH), the equilibrium dissociation constant (Kd) (protein: Vacuolar protein sorting-associating protein 4B, PDB entry 2jqk) was 402 µM (active).

As for `CSCC[C@H](NC(=O)CNC(=O)[C@H](C)NC(=O)[C@@H](N)CCC(=O)O)C(=O)N[C@H](C(=O)N[C@@H](CC(C)C)C(=O)NCC(=O)N[C@@H](C)C(=O)N[C@@H](CCCNC(N)N)C(=O)N[C@@H](CCCCN)C(=O)N[C@@H](CC(C)C)C(=O)N[C@@H](CCCCN)C(=O)N[C@@H](CCCCN)C(=O)N[C@@H](CC(C)C)C(=O)NCC(=O)O)[C@@H](C)O` (H-EAGMTLGA[Orn(CH(NH2)2)]KLKKLG-OH), the dissociation constant (Kd) (protein: Importin subunit alpha-2, PDB entry 3btr) is 5 µM (active).
